Data from the supplement of paper PMC11006884.
Of roughly 6,500 targets only a part is listed; those with a hit were picked by preference. About 2% of all pairs of compound and target were hits.

compound: COC(=O)C#Cc1ccccc1 [methyl 3-phenylpropiolate]; assay: log2 ratio of iodoacetamide-alkyne labeling of the cysteine site, DMSO over compound (competition); higher = stronger covalent engagement of the cysteine by the compound, active = 1 or more; settings: 500 µM; treatment time 1 h; system: HEK293T cell lysate
Method in brief: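 Reporter intensities give each cysteine's log2 competition ratio as the mean of control channels over the mean of compound channels. The samples were HEK293T lysate (2 mg/mL) given vehicle or electrophile (500 µM, 1 h, ambient temperature), then iodoacetamide alkyne (1 h), followed by click coupling to sCIP-TMT reagents, pooling, trypsin digestion overnight at 37 °C, streptavidin enrichment, acid elution, Orbitrap Eclipse LC-MS/MS with FAIMS and FragPipe quantification. Duplicate channels and three replicates were run, and cysteines quantified in only one replicate were discarded.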

UniProt Q9UJW0, sequence (Q9UJW0 whole entry, looked up): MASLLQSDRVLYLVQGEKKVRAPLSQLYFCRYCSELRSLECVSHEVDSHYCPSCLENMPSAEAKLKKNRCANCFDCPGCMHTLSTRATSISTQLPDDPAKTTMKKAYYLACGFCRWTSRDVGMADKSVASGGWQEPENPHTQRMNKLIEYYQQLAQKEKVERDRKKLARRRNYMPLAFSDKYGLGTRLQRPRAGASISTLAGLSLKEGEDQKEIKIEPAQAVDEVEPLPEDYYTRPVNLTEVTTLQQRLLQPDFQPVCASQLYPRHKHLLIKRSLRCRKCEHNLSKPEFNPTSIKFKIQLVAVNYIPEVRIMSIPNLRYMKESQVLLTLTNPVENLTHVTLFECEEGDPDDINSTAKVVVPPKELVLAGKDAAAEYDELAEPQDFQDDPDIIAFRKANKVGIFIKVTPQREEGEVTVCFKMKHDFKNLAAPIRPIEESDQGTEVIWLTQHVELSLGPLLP
UniProt Q9UKV3, sequence (Q9UKV3 whole entry, looked up): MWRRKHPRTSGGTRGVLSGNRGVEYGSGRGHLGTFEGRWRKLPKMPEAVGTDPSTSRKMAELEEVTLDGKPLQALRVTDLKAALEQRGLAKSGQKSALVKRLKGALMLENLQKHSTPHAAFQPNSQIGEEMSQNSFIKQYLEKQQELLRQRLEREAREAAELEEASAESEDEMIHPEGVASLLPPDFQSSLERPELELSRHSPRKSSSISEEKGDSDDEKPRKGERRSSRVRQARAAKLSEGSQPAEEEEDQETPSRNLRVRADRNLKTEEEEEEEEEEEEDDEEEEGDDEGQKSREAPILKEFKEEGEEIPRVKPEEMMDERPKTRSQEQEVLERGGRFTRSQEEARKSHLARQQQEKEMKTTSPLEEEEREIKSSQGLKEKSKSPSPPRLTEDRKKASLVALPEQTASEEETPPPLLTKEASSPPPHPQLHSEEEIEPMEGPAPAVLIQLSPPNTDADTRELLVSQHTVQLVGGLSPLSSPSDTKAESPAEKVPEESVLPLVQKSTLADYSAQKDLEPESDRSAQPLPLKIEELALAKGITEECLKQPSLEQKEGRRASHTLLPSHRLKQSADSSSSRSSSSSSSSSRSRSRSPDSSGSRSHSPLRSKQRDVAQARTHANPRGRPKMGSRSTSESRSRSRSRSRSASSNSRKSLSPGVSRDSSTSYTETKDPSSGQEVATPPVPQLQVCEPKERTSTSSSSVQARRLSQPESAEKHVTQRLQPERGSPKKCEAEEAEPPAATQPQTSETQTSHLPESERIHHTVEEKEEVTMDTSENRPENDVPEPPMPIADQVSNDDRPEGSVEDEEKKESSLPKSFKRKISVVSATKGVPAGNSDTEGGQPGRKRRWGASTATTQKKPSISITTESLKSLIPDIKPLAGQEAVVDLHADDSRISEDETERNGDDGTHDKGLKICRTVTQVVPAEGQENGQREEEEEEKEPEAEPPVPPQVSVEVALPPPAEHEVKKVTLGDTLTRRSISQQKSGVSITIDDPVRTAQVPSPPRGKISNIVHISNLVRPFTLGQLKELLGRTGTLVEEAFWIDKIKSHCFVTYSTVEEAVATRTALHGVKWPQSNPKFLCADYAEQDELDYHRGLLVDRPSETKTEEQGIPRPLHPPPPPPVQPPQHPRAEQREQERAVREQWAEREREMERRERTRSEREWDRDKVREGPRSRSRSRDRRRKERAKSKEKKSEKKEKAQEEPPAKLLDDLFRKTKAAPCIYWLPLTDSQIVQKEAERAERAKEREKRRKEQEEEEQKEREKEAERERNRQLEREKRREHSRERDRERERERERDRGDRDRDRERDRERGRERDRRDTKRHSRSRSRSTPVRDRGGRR
UniProt Q9UNK0, sequence (Q9UNK0 whole entry): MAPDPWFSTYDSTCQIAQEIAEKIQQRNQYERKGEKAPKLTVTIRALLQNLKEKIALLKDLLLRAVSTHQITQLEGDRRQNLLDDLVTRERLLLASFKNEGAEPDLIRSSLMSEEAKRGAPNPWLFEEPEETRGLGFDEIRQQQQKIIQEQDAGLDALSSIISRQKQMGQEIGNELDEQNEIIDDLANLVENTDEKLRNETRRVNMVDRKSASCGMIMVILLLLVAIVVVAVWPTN
UniProt Q9NRL3, sequence (Q9NRL3 whole entry, looked up): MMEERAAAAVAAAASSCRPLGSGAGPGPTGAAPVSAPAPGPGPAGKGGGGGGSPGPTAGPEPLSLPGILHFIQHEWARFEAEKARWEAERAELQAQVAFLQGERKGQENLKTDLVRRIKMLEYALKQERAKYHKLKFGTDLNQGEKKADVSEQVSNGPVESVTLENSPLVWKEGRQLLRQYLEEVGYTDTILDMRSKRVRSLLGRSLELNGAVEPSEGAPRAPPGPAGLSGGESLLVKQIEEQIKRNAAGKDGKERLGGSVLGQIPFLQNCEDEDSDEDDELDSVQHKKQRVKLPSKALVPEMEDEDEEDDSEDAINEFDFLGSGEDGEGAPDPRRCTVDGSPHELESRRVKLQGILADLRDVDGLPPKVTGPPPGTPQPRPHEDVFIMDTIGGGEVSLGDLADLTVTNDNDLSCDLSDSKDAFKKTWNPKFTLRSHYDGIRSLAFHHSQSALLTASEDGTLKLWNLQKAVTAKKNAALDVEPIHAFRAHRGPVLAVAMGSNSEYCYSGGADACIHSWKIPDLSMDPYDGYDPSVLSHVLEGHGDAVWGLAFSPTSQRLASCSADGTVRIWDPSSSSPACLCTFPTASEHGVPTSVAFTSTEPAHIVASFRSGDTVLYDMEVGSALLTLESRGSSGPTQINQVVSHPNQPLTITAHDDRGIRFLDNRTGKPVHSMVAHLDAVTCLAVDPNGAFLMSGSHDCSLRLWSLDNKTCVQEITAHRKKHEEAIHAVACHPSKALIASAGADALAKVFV
UniProt Q9Y4W6, sequence (Q9Y4W6 whole entry, looked up): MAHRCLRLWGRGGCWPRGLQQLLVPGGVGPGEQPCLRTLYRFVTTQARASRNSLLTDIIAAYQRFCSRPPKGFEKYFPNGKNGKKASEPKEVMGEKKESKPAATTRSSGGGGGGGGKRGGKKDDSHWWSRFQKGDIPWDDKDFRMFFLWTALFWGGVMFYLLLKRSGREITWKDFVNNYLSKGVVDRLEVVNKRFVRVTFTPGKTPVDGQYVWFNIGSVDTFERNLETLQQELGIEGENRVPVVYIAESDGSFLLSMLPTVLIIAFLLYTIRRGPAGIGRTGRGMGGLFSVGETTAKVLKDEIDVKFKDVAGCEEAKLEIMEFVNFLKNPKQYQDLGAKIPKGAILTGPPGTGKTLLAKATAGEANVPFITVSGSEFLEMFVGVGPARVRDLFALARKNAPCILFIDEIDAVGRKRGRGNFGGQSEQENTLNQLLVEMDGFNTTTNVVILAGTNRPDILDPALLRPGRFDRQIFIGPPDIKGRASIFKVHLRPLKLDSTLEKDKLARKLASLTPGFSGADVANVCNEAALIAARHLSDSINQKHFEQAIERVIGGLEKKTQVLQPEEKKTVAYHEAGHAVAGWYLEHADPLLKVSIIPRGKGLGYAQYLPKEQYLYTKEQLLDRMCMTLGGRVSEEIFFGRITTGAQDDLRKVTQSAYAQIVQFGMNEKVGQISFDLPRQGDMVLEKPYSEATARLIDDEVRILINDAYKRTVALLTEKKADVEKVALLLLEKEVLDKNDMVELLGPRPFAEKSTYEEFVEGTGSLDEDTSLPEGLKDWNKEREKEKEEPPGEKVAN
UniProt Q9H7B4, sequence (Q9H7B4 whole entry): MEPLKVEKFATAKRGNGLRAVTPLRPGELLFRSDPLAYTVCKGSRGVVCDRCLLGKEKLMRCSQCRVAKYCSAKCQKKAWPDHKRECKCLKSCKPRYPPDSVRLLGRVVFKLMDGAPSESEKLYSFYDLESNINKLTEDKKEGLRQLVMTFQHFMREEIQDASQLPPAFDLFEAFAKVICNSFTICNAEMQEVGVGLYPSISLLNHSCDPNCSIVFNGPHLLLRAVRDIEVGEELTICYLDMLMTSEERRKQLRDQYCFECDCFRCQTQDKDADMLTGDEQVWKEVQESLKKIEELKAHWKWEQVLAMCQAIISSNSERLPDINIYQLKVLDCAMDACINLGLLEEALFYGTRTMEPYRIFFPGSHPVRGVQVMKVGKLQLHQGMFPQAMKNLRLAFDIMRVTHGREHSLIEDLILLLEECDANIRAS
UniProt Q9NX63, sequence (Q9NX63 whole entry): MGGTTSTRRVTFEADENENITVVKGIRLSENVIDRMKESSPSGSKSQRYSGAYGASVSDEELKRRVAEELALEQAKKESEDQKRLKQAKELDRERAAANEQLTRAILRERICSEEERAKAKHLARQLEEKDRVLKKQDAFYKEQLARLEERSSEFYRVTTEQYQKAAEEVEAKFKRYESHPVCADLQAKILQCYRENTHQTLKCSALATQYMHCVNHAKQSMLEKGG
UniProt Q9BZE9, sequence (Q9BZE9 whole entry, looked up): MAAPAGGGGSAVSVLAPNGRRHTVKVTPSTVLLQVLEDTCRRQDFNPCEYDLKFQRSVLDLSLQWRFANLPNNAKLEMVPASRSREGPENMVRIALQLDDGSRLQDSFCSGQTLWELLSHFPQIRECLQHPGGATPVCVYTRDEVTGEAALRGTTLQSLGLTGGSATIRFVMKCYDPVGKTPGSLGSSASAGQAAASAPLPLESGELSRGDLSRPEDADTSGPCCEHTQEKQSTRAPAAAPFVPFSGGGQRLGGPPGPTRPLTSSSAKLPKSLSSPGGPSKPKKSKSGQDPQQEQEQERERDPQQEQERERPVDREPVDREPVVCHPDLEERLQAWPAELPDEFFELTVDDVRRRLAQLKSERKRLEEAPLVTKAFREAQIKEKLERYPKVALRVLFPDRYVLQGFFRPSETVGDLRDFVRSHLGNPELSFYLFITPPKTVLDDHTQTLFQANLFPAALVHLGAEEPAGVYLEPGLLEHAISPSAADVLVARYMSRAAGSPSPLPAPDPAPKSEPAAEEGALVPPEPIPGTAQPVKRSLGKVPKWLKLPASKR

log2 ratio of iodoacetamide-alkyne labeling, inactive:
CHCHD3 C112 (UniProt Q9NX63) 0.0891
UniProt Q9Y678_C129 0.51
MBNL1 C27 (UniProt Q9NR56) 0.203
TACC3 C206 (UniProt Q9Y6A5) -0.132
STX8 C14 (UniProt Q9UNK0) -0.148
STRN4 C337 (UniProt Q9NRL3) 0.488
MBD1 C57 (UniProt Q9UIS9) 0.0108
DDX56 C286 (UniProt Q9NY93) 0.51
PUS7L C142 (UniProt Q9H0K6) -0.0378
ACIN1 C691 (UniProt Q9UKV3) 0.212
SRP68 C247 (UniProt Q9UHB9) 0.197
MDN1 C172 (UniProt Q9NU22) 0.0689
BCLAF1 C688 (UniProt Q9NYF8) 0.524
SMYD3 C421 (UniProt Q9H7B4) 0.00903
UniProt Q9H1B7_C385 0.164
MACF1 C5049 (UniProt Q9UPN3) 0.311
DCTN4 C41 (UniProt Q9UJW0) 0.309
CARS2 C526 (UniProt Q9HA77) 0.206
AFG3L2 C525 (UniProt Q9Y4W6) 0.198

log2 ratio of iodoacetamide-alkyne labeling, active:
ASPSCR1 C225 (UniProt Q9BZE9) 1.02
FAM120A C531 (UniProt Q9NZB2) 1.68
UniProt Q9UBD5_C158 1.13
